Structures are written as SMILES. Records with an inconclusive call do not appear. A call without a number means that no potency is given here. Calls of active or inactive are those of the source. Calls follow the shape of the dose curve; as a rule, active = well fitted inhibition curve with a large enough effect; inconclusive = small, poorly fitted or top-dose-only effect; inactive = no such curve, though single readings can be large or run the other way.
Potency is read from the fitted curve at half-maximal effect.

A short description of this test: Confirmatory qHTS for Identification of Small Molecule Inhibitors of Huntingtin Promoter Activity. Also: nearly all actives have a fitted effect of over 65% in size. Conditions: HEK293 HTT promoter firefly luciferase reporter, 24 h; series mostly up to 57.5 µM. In outline:
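2,500 luciferase reporter HEK293 cells/well; 24 h culture; cpds up to 57.5 uM final, PTC124 50 uM ctrl; 24 h, 37C; Dual-Glo FLuc reagent, 10 min RT; lum. Norm.: vehicle 0%, zero RLU -100%.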
Regarding `O=C(NCCC1=CCCCC1)c1ccc2c(c1)N(Cc1cccc(Cl)c1)C(=O)c1ccccc1S2(=O)=O`, the Potency entry was “inactive”.
For the compound `Cn1cc(CNCC2CCN(c3ncc(C(=O)NO)cn3)CC2)c2ccccc21`, the Potency result is “inactive”.
The entry for `O=C(CN1c2ccc(Br)cc2-c2ccccc2S1(=O)=O)N1CCCCC1` is “inactive”.
The entry for `O=C(Nc1ccccc1)c1ccc(Cl)c(S(=O)(=O)Nc2ccccc2)c1` is “inactive”.
Turning to `O=C(NCc1cccnc1)C(=O)NCC(c1cccnc1)N1CCN(c2ccccc2F)CC1` (stereo not given), the Potency entry is “inactive”.
Take `Cc1ccc(CNC(=O)c2c(Nc3c(C)cccc3C)sc(C(=O)c3ccccc3)c2N)cc1`: the Potency is 9.53 µM (active).
Regarding `CC(=O)c1cccc(NS(=O)(=O)c2cccc(S(=O)(=O)c3ccc(Br)cc3)c2)c1`, the Potency is 26.9 µM (active).
Turning to `COc1ccc(S(=O)(=O)Nc2cc(-c3cn4ccc(C)cc4n3)ccc2C)cc1OC`, the Potency entry was “inactive”.
Next, `Cc1ccc(N2C(=O)C(CC(=O)Nc3ccccc3)N(CCC3=CCCCC3)C2=O)cc1` (stereo not given): “inactive”.
The figure for `CN(C)c1ccc(C(=C2C=CC(=[N+](C)C)C=C2)c2ccc(N(C)C)cc2)cc1` is 3.01 µM (active).
As for `CC(C)(C)C(=O)NCCc1nc2ccccc2n1CCCCOc1ccc(Cl)cc1`, the Potency was 26.9 µM (active).
In the case of `O=c1c(-c2ccc(O)cc2)coc2cc(O)ccc12`, the Potency result is “inactive”.
Next, `COc1ccccc1C1Nc2c(sc3nc(C)cc(C)c23)C(=O)N1c1ccccc1` (stereo not given): “inactive”; `Cc1ccccc1OCC(=O)Nc1ccccc1C(=O)OCc1cc(=O)n2c(C)csc2n1`: “inactive”.
The entry for `O=C(Nc1cccc(C(=O)N2CCN(c3ccc(Cl)cc3)CC2)c1)c1nsc2ccccc12` is “inactive”.

The values are drawn from PubChem BioAssay AID1508621 (National Center for Advancing Translational Sciences (NCATS), 2021).
